Test results: publication PMC13494018; call rule not given here

B1: d4r3_design_ppi_107_dldesign_0_cycle1_af2pred (protein)
chain: SAAAKEAAEKQEGRFEADLYEVKAKNAAEKYKDDKKKQAEVLEKIAEEAKKKAKEASPVIAKGYKEGAKVAEKLAKEAKKEA
B2: d4r3_design_ppi_205_dldesign_0_cycle0_af2pred (protein)
chain: SKEEKVKEYLEKAKEALEKMKETAADATAMNANYTEAKYYADKAAKESEEFKEEAEKLKEEAKKAYKEAAAKYAAAKAAAA
B3: d4r3_design_ppi_225_dldesign_0_cycle0_af2pred (protein)
chain: AEDAALAKQAAAKLAEARQKANEALQYAKNGNVEEAKKSLEEAKAALAEAKALAAKASPETQAKAQKALDGVEKRIAEAEKAIKEK
B4: d4r2_design_ppi_363_dldesign_0_cycle0_af2pred (protein)
chain: SLEEAKKSQEELQKKSTEKWLETQIKEAEKKAKEFKSLGEEAKKKAEEILKEVEKAKASTPEEGLEHAAKAAKIIEEAEKKL
B5: d4r3_design_ppi_32_dldesign_0_cycle1_af2pred (protein)
chain: AEEKAKEAKELAEKAKKTAKEAKELGDEEAAKLAEEGAKDAEEASKIFESGASPAEQADAMAKYRSGKAYNDLAEKRIKEKKK
B6: d4r2_design_ppi_432_dldesign_0_cycle1_af2pred (protein)
chain: EEEEKKKAEEEAKKVAELALKDPEAGAKAAKEMLPWSAEGLEALAKALAEAAKKAAKEDPEKAEKIKKVYNDAASAALRAEAKEERKA
B7: d4r2_design_ppi_190_dldesign_0_cycle1_af2pred (protein)
chain: MEVEKTAKEAVEAVKAKSPKAAPKMEEAKKAAIEAAKLGKKEEALELLTKAKKAAEAGNVAEAIAYANEAIWLGEKLKK
B8: d4r3_design_ppi_187_dldesign_0_cycle1_af2pred (protein)
chain: SEEKEEGEIYVKHAKLAIEAGKEEKEAGDYKSAIALAKTAIKEAKRAIENPDEEAKKKGKEKLKEAEKALEEIEKALKEAEEK
B9: d4r2_design_ppi_407_dldesign_0_cycle0_af2pred (protein)
chain: MEEKKNKAKQFAFSEFMKAAAAAPPELRPKIEEAMDKTLEALDESFDKAIKVAEEVAKLPIAKKYAEKAKKFIEEQKK
B10: d4r3_design_ppi_39_dldesign_0_cycle0_af2pred (protein)
chain: DYEKKLKEEMEKYKKEAEKAAADPGAMYQKVLEGKAAADGIVNIAKEEAEEKGDEELKKKAEEAKKKAEEAIKEMKAKADAAAAA
B11: d4r2_design_ppi_339_dldesign_0_cycle1_af2pred (protein)
chain: GESTEKAKKIYEEIKKKAEEYKKKAKEAAELLVEKGEEGGKKLKEIEEEAAKELPEVSFQVKAYINTLKEEAEKRRKEKEA
B12: d4r2_design_ppi_363_dldesign_0_cycle1_af2pred (protein)
chain: GLAEAEKKQKELEEKSTKEYIEKVIKESKKKAKELKKKGEEAKKYAEKIEAEVEKAEKATLDEAIEYTSKARKLVEEAEKKL
B13: d4r2_design_ppi_159_dldesign_0_cycle1_af2pred (protein)
chain: ELEEEAKKAKEVAEKLKKFNLESRLEADEIEAKSKAALREGKENNEEAKKEGLKKVKEQLKKAEELLKKL
B14: d4r2_design_ppi_271_dldesign_0_cycle0_af2pred (protein)
chain: MTKEELEKLKKEVEEAEKLAQEVLKIDKESGEEILKLVTKAKGYAEFAEDALELGSQKAAESFAKKAKEYVKKAEKLAKETLAKAA
B15: d4r3_design_ppi_140_dldesign_0_cycle0_af2pred (protein)
chain: ATEEQKLKAEAAALGGLYVFSPEGGKRRLERIKEELEEEAERYKEENPEKGPEYEKELREKFETLKELMEKEAAEIKA
B16: d4r2_design_ppi_419_dldesign_0_cycle0_af2pred (protein)
chain: DEEKEELKKKIEEAKKKVEEAKKLAEKTSEEVKKLTKEAETEIALAEGYLDNGAAIELAKKKAEEGLKLADEALKLAEKILKEKE
B17: d4r2_design_ppi_335_dldesign_0_cycle1_af2pred (protein)
chain: GAVTEALDKVLELSEKAIELAEKALKAAKEDKEEAKKYLEKAREKVKEAEKLAKESGSKAGKSIARNTKEYVEKKEKEIKEII
B18: d4r3_design_ppi_139_dldesign_0_cycle1_af2pred (protein)
chain: SMMDEVAKKREKKLIEESTAAAKAALAEAKAIAAGADTPENRAARAAAAEKAIANARIAGGALGKEEGEKLVSEVEAAVKA
B19: d4r3_design_ppi_225_dldesign_0_cycle1_af2pred (protein)
chain: AADAALAAAAAEELAKARSLATEALLYAKKGKVEEAKKLLEEAEKALKKAEELAAAASPEVQARAKKAIEGVKKKIEEAKKAIKEK
B20: d4r2_design_ppi_310_dldesign_0_cycle1_af2pred (protein)
chain: AVEKALKIIEETEKEAKEAFEKNPETGLAIAKATYRTAEHLGSKLNKEDAEKLKKKGKEYLEEFEKRYKEKKKELEE
B21: d4r2_design_ppi_226_dldesign_0_cycle1_af2pred (protein)
chain: MELEKKAKEVAKEAKEKAEEAEKAAEEILKKKKAIKEAGTLYSASERFKQVAEAAELDPSKAEEGRKVMERLKERAEKAVKEAE
B22: d4r3_design_ppi_53_dldesign_0_cycle1_af2pred (protein)
chain: MDPEVTKKKEAEVEAAGDVKLEGIKYLEEAKKLAKEDKEKGRKLLEEAAKEFKERAKEYEKEGKKIAARYAKEEAKKLEELAKEL
B23: d4r2_design_ppi_327_dldesign_0_cycle1_af2pred (protein)
chain: DETVIQAKATIESAKERAEHIKKAIKEKPKTKEELKKAKKILEELEKKAEEAYKKAGEAVKEEYEKAKKAIKEAKKEAEKNLK
B24: d4r2_design_ppi_319_dldesign_0_cycle0_af2pred (protein)
chain: EEEEKESERLAEEARRAAEEARRRIREAAERSAEAAREALEEARRRMEELIKEAKKHKKAYAVAAGEAERVLHFGEAALARREAAE
B25: d4r2_design_ppi_171_dldesign_0_cycle1_af2pred (protein)
chain: ANEAEAEKYYAEGEQKMILGDTAYEMGKKKGPIFYKIAAEEYKEAAELYKEAAKLASPEKAKEYKEKAKEAEEKSKEAKKKGEE
B26: d4r3_design_ppi_43_dldesign_0_cycle1_af2pred (protein)
chain: SLIEEMKKELEELVKKAEAASPAEAPWYAQEARSYGKYYSEKVEKEGNPEEAKKAKEIAEKLSEEARKIAEKKR
B27: d4r2_design_ppi_477_dldesign_0_cycle0_af2pred (protein)
chain: EEEKKEKLKKERHELASELARLASLADALGDKELAEKAEKAMELLALDPEKGKEAAKEVKEAAKKRLAAAKAAAA
B28: d4r2_design_ppi_460_dldesign_0_cycle0_af2pred (protein)
chain: EELKKLTEEALKKAEEAEKKAKELIKEGKTTPLVKKALEAAEKAEAASISPERALEYAKKAEELYKKAIEEIK
B29: d4r3_design_ppi_205_dldesign_0_cycle1_af2pred (protein)
chain: DLDAKAQALLDQAKEALAQMQATAADTVAYLSQATDAKYYARKAAKLDPKFKPQADALIAQLDAALAAAKAAYQAAKAAAA
B30: d4r2_design_ppi_335_dldesign_0_cycle0_af2pred (protein)
chain: SKVTEDQDKIIELSNKAVEKAEKALEAAKKDKEEAKKYLEEAEKLVEEAEKLAKESGSKAGRAIARNTKEYLEKKKKEIEELL
B31: d4r3_design_ppi_27_dldesign_0_cycle1_af2pred (protein)
chain: AEEKAKRMEKKAKEIAEEAKELKKNAPKLDPEEAEKKARLLLGRAEGLLEQAKFGGLPEKVEKAAKEAVKAAKEALKVAKELKEK
B32: d4r3_design_ppi_206_dldesign_0_cycle1_af2pred (protein)
chain: SPEERELAARAQEEAALAKGMKIVVKNNPKSEKAIKDAEETAKEALEAAERIEKLENPTPEAKAAAERARKEAEELLKEVKKAK
B33: d4r2_design_ppi_432_dldesign_0_cycle0_af2pred (protein)
chain: AEEELKEAERKAKEVAKLAMEDPEAGAKEAEKMSEGSAEALEALAKELKKAAKEAEKEDKEKAEKIKKIYNKAAAAALRAEALADNAA
B34: d4r2_design_ppi_378_dldesign_0_cycle0_af2pred (protein)
chain: MEEERQKKAEEELKKAKEAVEEGIKYAKEGNIMEANAKLSEARVHAEKAKKLDPETGKEIEKLVEEARKKIKEIAEK
B35: d4r2_design_ppi_295_dldesign_0_cycle1_af2pred (protein)
chain: MAEEAAKAVKNRAERLAKEFPEAAPVMKAVAEEAKKKLEEAKGKSPTEIANVAQDYQAEATAKYAEVKRETEKKLAA
B36: d4r2_design_ppi_407_dldesign_0_cycle1_af2pred (protein)
chain: SEEAKIKAKQYTSSLFTKAYLKASPETAPKIEEALEKAFEAIDKSFDEAIAVMKELAELPEAKEEAEKAEKFVAEQKK
B37: d4r2_design_ppi_226_dldesign_0_cycle0_af2pred (protein)
chain: SELEEEAKKVAEEARELAKEAEEAAEKILKEKNNLKEAGTLYAQSAQAKQAAEAVELNPEKAEEARERLKKAKERMKEAVKKAE
B38: d4r2_design_ppi_327_dldesign_0_cycle0_af2pred (protein)
chain: SQEVIQAKGKIQAAKEQAEAMKEAIEKKPKSPEELERALERLKRLEEEAKEAAKKAGEEVKEEYEEAKKAIEEAKKAAEENRK

Target: VTCN1, Q7Z7D3
Sequence (Q7Z7D3 whole entry): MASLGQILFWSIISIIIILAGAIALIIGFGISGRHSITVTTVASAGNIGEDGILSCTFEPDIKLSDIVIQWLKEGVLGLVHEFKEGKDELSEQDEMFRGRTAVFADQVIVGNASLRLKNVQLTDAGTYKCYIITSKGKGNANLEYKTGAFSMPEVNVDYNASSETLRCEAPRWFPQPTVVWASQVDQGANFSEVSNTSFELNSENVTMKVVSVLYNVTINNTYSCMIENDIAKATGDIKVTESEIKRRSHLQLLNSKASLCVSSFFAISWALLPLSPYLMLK

Binder	binding in a display sort
B1	not found (inactive)
B2	not found (inactive)
B3	not found (inactive)
B4	not found (inactive)
B5	not found (inactive)
B6	not found (inactive)
B7	not found (inactive)
B8	not found (inactive)
B9	not found (inactive)
B10	not found (inactive)
B11	not found (inactive)
B12	not found (inactive)
B13	not found (inactive)
B14	not found (inactive)
B15	not found (inactive)
B16	not found (inactive)
B17	not found (inactive)
B18	not found (inactive)
B19	not found (inactive)

Binder	binding in a display sort
B20	not found (inactive)
B21	not found (inactive)
B22	not found (inactive)
B23	not found (inactive)
B24	not found (inactive)
B25	not found (inactive)
B26	not found (inactive)
B27	not found (inactive)
B28	not found (inactive)
B29	not found (inactive)
B30	not found (inactive)
B31	not found (inactive)
B32	not found (inactive)
B33	not found (inactive)
B34	not found (inactive)
B35	not found (inactive)
B36	not found (inactive)
B37	not found (inactive)
B38	not found (inactive)
